The source of these data is PubChem BioAssay (NCATS).

SMILES strings stand for the structures. Records with an inconclusive call do not appear. Where a call stands in place of a potency, no number is given. Calls of active or inactive are those of the source. Calls come from the whole dose curve.
Potency is the fitted concentration of half-maximal effect.

The nature of the test: Cytotoxicity counterscreen for inhibitors of SARS-CoV-2 cell entry (AID 1645845). Note: nearly all actives have a fitted effect of over 50% in size. The note with it: cell viability (SARS-CoV-2 entry assay cells); series mostly up to 57.1 µM. The text has this:
Assay Provider: Wei Zheng, Ph.D.
National Center for Advancing Translational Sciences, National Institute of Health, Rockville, MD.
SARS-CoV-2 spike protein, within the viral envelope, mediates viral attachment and infection of host cells. The SARS-CoV-2 spike protein specifically binds to the host receptor ACE2 (Angiotensin-converting enzyme 2). This interaction promotes endocytosis of the viral particle, additional events lead to viral-host cell membrane fusion and release of the viral contents, allowing viral replication.
While SARS-CoV-2 requires BSL-3 facilities for live virus work, pseudo-typed partices (PP) that incorporate SARS-CoV-2 spike proteins without replication elements could facilitate studies on viral entry mechanisms in a BSL-2 setting. This PP cell entry assay could also enable screening of small molecule compound libraries in BSL-2 setting to identify inhibitors of SARS-CoV-2 cell entry. To eliminate false positive compounds, ATP content cytotoxicity assay was screened in the same cell line.
SEQUENCE No. (e.g., 1, 2, 3, etc.); […] (e.g., Cells, Incubation, Reagent, etc.); VALUE and DESCRIPTION.
1. Cells. Seed 1500 HEK293-ACE2 cells (Expi293F with stable expression of human ACE2) in 2 uL/well media (DMEM, 10% FBS, 1x L-glutamine, 1x Pen/Strep, 1 ug/ml puromycin) in white 1536-well assay plates (Greiner #782073).
2. Incubation. Incubate at 37 C with 5% CO2 overnight (~16 h).
3. Compounds. Dispense 23 nL/well compounds in DMSO via pin transfer.
4. Incubation. Incubate for 1 h at 37C 5% CO2.
5. Reagent. Dispense 2 uL/well of media (DMEM, 10% FBS, 1x L-glutamine, 1x Pen/Strep, 1 ug/ml puromycin).
6. Incubation. Incubate at for 48h at 37C 5% CO2
7. Reagent. Dispense 4 uL/well of ATPLite 1step luminescence assay reagent (PerkinElmer #6016739).
8. Incubation. Incubate for 15 min at room temperature.
9. Detection. Read luminescence signal (Viewlux plate reader, PerkinElmer). Data was normalized with wells containing cells as 100%, and wells without cells (media only control) as 0%.
Background: A counterscreen serves to expose hits that act by an unwanted route or on another target.
On to `CN1CCN(c2cc3c(cc2F)c(=O)c(C(=O)O)cn3-c2ccc(F)cc2)CC1`, for which the Potency result was “inactive”. Take `CCC1NC(=O)c2cc(S(N)(=O)=O)c(Cl)cc2N1` (stereo not given): the Potency entry is “inactive”. Consider `NC(=O)Cc1cccc(C(=O)c2ccccc2)c1N`, for which the Potency entry was “inactive”. In the case of `N[C@H]1CN(c2c(F)cc3c(=O)c(C(=O)O)cn(C4C[C@@H]4F)c3c2Cl)CC12CC2` (stereo not given in full), the Potency entry was “inactive”. Take `Clc1ccc(Nc2nnc(Cc3ccncc3)c3ccccc23)cc1`: the Potency entry is “inactive”.

Turning to `COCCOC(=O)C1=C(C)NC(C)=C(C(=O)OC/C=C/c2ccccc2)C1c1cccc([N+](=O)[O-])c1` (stereo not given), the Potency result was “inactive”. `O=C1C(c2[nH]c3ccccc3c2O)=Nc2ccccc21`: the Potency entry is “inactive”. Regarding `CCCCN(CCCC)CCC(O)c1cc2c(Cl)cc(Cl)cc2c2cc(C(F)(F)F)ccc12` (stereo not given), the Potency result is “inactive”. As for `O=C(N[C@H]1N=C(c2ccccc2F)c2cccc3c2N(CC3)C1=O)c1cc2ccccc2[nH]1`, the Potency result is “inactive”.

For the compound `O=c1oc2c(O)c(O)cc3c(=O)oc4c(O)c(O)cc1c4c23`, the Potency entry is “inactive”. For `CCCCNc1ccc(C(=O)OCCN(CC)CC)cc1`, the Potency result is “inactive”.

Consider `CC[C@]1(O)CC[C@H]2[C@@H]3CCC4=CCCC[C@@H]4[C@H]3CC[C@@]21C`, for which the Potency entry was “inactive”. Next, `NCC1CCC(C(=O)Oc2ccc(CCC(=O)O)cc2)CC1` (stereo not given): “inactive”; `CC(C)OC(=O)C(C(=O)OC(C)C)=C1SC=CS1`: “inactive”. Consider `O=C(Nc1ccc(S(=O)(=O)N2CCOCC2)cc1)c1cc(Cl)ccc1NS(=O)(=O)c1ccc(Cl)s1`, for which the Potency entry is “inactive”.

With `CCC(=O)O[C@H]1CC[C@H]2[C@@H]3CCC4=CC(=O)CC[C@]4(C)[C@H]3CC[C@]12C`, the Potency result was “inactive”.

As for `COc1cc(N)c(Cl)cc1C(=O)NC1CCN(CCCOc2ccc(F)cc2)CC1OC` (stereo not given), the Potency entry is “inactive”. `CN(C)CCC(c1ccccc1)c1ccccn1` (stereo not given): the Potency entry is “inactive”. In the case of `O=C(OCC(O)CO)c1ccccc1Nc1ccnc2cc(Cl)ccc12` (stereo not given), the Potency result was “inactive”. For `COc1ccc(-c2cc(C(F)F)nn2-c2ccc(S(N)(=O)=O)cc2)cc1F`, the Potency result is “inactive”. On to `NC(=O)c1ncn([C@@H]2O[C@H](CO)[C@@H](O)[C@H]2O)c1N`, for which the Potency entry is “inactive”. Next, `C[C@]12CCC(=O)C=C1[C@@H]1C[C@@H]1[C@H]1[C@@H]3[C@@H]4C[C@@H]4[C@@]4(CCC(=O)O4)[C@@]3(C)CC[C@@H]12`: “inactive”; `O=C1OC2(c3ccc(O)cc3Oc3cc(O)ccc32)c2ccccc21`: “inactive”; `Clc1ccc(Cn2c(CN3CCCC3)nc3ccccc32)cc1`: “inactive”. Take `CCOC(=O)c1ccc(C#Cc2ccc3c(c2)C(C)(C)CCS3)nc1`: the Potency result was “inactive”. Take `CN(C)C(=O)Oc1cc(OC(=O)N(C)C)cc(C(O)CNC(C)(C)C)c1` (stereo not given): the Potency result was “inactive”.

Regarding `O=C(O)CCC(=O)OC[C@@H](NC(=O)C(Cl)Cl)[C@H](O)c1ccc([N+](=O)[O-])cc1`, the Potency result is “inactive”.

For `c1ccc(CN(CC2=NCCN2)c2ccccc2)cc1`, the Potency result is “inactive”.

For `O=C(Nc1ccc(Cl)cc1)Nc1ccc(Cl)c(C(F)(F)F)c1`, the Potency is 22.4 µM (active).

Turning to `COC(=O)C1=C(C)NC(C)=C(C(=O)OCCN2CCN(C(c3ccccc3)c3ccccc3)CC2)C1c1cccc([N+](=O)[O-])c1` (stereo not given), the Potency result was “inactive”. As for `COc1ccccc1N1CCN(CC(O)COc2cccc3ccccc23)CC1` (stereo not given), the Potency result is “inactive”. As for `CC(=O)[C@H]1CC[C@H]2[C@@H]3CC=C4C[C@@H](O)CC[C@]4(C)[C@H]3CC[C@]12C`, the Potency result is “inactive”. On to `Clc1ccc2c(c1)CCc1cccnc1C2=C1CCNCC1`, for which the Potency result was “inactive”.

On to `CCOC(=O)Nc1ccc(NCc2ccc(F)cc2)nc1N`, for which the Potency result is “inactive”. In the case of `OC1C(O)C(O)C(O)C(O)C1O` (stereo not given), the Potency entry is “inactive”. The result for `NS(=O)(=O)c1cc2c(cc1Cl)NC(CSCc1ccccc1)=NS2(=O)=O` reads “inactive”; that for `CCCCOc1cc(C(=O)OCCN(CC)CC)ccc1N`, “inactive”. As to `CN(C)CCN(Cc1cccs1)c1ccccn1`, the Potency result is “inactive”. With `CC(=O)c1ccc2c(c1)N(CCCN1CCC(CCO)CC1)c1ccccc1S2`, the Potency entry is “inactive”. On to `CCC(C)(C)c1ccc(CC(C)CN2C[C@@H](C)O[C@@H](C)C2)cc1` (stereo not given in full), for which the Potency result is “inactive”.
